{"source": "PubChem BioAssay (Tox21)", "note": "Results filed as inconclusive are left out. The source made the active and inactive calls. Calls follow the shape of the dose curve; as a rule, active = well fitted curve in the direction sought with a large enough effect in the repeat runs; inconclusive = weak or mixed curves; inactive = no such curve, though single readings can be large; an effect the other way counts as inactive or inconclusive. % is scaled to controls: 0 for no effect and ±100 for the full control effect; potency is read from the fitted curve at half-maximal effect."}
{"biological_target": "Androgen receptor (Homo sapiens) (UniProt P10275)", "sequence (P10275 whole entry, looked up)": "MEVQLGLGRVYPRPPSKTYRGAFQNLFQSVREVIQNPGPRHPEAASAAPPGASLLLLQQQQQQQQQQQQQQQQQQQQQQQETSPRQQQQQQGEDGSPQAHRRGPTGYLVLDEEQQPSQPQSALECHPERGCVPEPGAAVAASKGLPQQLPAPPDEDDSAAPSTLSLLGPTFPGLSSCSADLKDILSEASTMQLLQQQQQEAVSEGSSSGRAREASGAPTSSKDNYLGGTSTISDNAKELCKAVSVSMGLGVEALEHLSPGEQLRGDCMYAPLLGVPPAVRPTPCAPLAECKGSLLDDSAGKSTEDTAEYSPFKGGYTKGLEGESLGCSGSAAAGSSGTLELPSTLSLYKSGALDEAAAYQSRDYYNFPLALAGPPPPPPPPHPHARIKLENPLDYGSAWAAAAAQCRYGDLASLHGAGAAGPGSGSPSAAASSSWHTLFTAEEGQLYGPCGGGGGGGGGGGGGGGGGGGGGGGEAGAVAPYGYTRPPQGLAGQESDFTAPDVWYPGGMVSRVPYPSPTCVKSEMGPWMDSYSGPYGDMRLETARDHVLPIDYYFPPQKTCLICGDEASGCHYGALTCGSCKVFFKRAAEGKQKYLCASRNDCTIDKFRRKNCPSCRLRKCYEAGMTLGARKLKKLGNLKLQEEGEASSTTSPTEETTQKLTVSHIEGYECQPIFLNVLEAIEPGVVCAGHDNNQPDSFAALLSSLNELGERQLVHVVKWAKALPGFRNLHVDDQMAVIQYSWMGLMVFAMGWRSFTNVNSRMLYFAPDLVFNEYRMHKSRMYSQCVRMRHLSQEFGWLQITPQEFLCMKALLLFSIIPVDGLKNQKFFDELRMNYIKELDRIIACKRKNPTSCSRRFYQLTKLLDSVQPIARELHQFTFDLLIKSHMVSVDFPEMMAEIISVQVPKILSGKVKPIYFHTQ", "assay": "qHTS assay to identify small molecule antagonists of the androgen receptor (AR) signaling pathway using the MDA cell line (AID 743042; also: nearly all actives have a fitted effect of over 55% in size)", "conditions": "MDA-kb2 AR-luc, MMTV luciferase, R1881 antagonist, 16 h; series mostly up to 70.3 µM; activity change, negative = inhibition: at the top concentration", "in_short": "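MDA-kb2 cells (human breast carcinoma, stably carrying an MMTV-luciferase reporter responsive to AR and GR) were plated at 3,000 cells/well and preincubated 5 hr at 37C, then given compound plus R1881 agonist for 16 h. ONE-Glo luminescence was read.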"}
{"smiles": "Fc1ccccc1[C@@H](F)COC1CCC(Nc2ncnc3[nH]ncc23)CC1", "note": "(stereo partly drawn)", "Potency": "19.3 µM (active)"}
{"smiles": "CC(C)=CC=O", "activity change, negative = inhibition": "6.58% [at 95 µM] (inactive)"}
{"smiles": "CC(=O)Nc1ccc(N)cc1", "activity change, negative = inhibition": "1.91% [at 95 µM] (inactive)"}
{"smiles": "O=C(N/N=C/c1ccc([N+](=O)[O-])o1)c1ccc(O)cc1", "Potency": "4.52 µM (active)"}
{"smiles": "CCOC(=O)CC(=O)C(=O)OCC", "activity change, negative = inhibition": "7.55% (inactive)"}
{"smiles": "CCCOC(=O)c1ccc(C(=O)OCCC)nc1", "activity change, negative = inhibition": "3.82% (inactive)"}
{"smiles": "C=CC(=C)CCCC(C)(C)OC(C)=O", "activity change, negative = inhibition": "8.94% (inactive)"}
{"smiles": "OCC1CC=CCC1", "note": "(stereo not drawn)", "activity change, negative = inhibition": "4.97% (inactive)"}
{"smiles": "CO[C@H]1C=CO[C@@]2(C)Oc3c(C)c(O)c4c(O)c(c5c(c4c3C2=O)=NC2(CCN(CC(C)C)CC2)N=5)NC(=O)/C(C)=C\\C=C/[C@H](C)[C@H](O)[C@@H](C)[C@@H](O)[C@@H](C)[C@H](OC(C)=O)[C@@H]1C", "activity change, negative = inhibition": "-5.36% (inactive)"}
{"smiles": "COc1cc2c(N3CCN(C(=O)Nc4ccc(OC(C)C)cc4)CC3)ncnc2cc1OCCCN1CCCCC1", "activity change, negative = inhibition": "-16.5% (inactive)"}
{"smiles": "CC(=O)[C@H]1CC[C@H]2[C@@H]3C=CC4=CC(=O)CC[C@@]4(C)[C@@H]3CC[C@]12C", "activity change, negative = inhibition": "-7.81% [at 32.5 µM] (inactive)"}
{"smiles": "CCCCCCCCCCCCCCC[C@H](O)[C@@H](N)CO", "activity change, negative = inhibition": "13.3% (inactive)"}
{"smiles": "CC1(C)C2=CCCC(C)(C)[C@]23CC[C@H]1C3", "activity change, negative = inhibition": "-16.8% (inactive)"}
{"smiles": "O=C(CCC1CCN(Cc2ccccc2)CC1)c1ccc2c(c1)NCCCC2", "Potency": "29.8 µM (active)"}
{"smiles": "c1cnc2c(n1)CCCC2", "activity change, negative = inhibition": "-2.67% (inactive)"}
{"smiles": "C[Si]1(C)O[Si](C)(C)O[Si](C)(C)O1", "activity change, negative = inhibition": "-0.0425% (inactive)"}
{"smiles": "CC(C)CCCC(=O)O", "activity change, negative = inhibition": "0.296% (inactive)"}
{"smiles": "Nc1ccc(Cl)cc1[N+](=O)[O-]", "activity change, negative = inhibition": "-8.89% (inactive)"}
{"system": "not listed separately", "assay": "qHTS assay to identify small molecule antagonists of the thyroid receptor (TR) signaling pathway - cell viability counter screen (AID 743064); also: nearly all actives have a fitted effect of over 50% in size", "conditions": "GH3.TRE-Luc viability, CellTiter-Fluor, 24 h; series mostly up to 70.3 µM; activity change, negative = cytotoxic: at the top concentration", "in_short": "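GH3.TRE-Luc rat pituitary cells dosed after 4 hr plating, co-stimulated with T3 at 1 nM final, incubated 23.5 h at 37 C. Viability measured in the same wells by CellTiter-Fluor fluorescence after 30 min further at 37 C.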"}
{"smiles": "CC(C)=CC=O", "activity change, negative = cytotoxic": "0% [at 95 µM] (inactive)"}
{"smiles": "O=C(N/N=C/c1ccc([N+](=O)[O-])o1)c1ccc(O)cc1", "activity change, negative = cytotoxic": "-25.7% [at 32.5 µM] (inactive)"}
{"smiles": "O=S1OCCO1", "activity change, negative = cytotoxic": "-7.97% [at 95 µM] (inactive)"}
{"smiles": "CCOC(=O)CC(=O)C(=O)OCC", "activity change, negative = cytotoxic": "21.2% (inactive)"}
{"smiles": "CC(COc1ccc(C(C)(C)C)cc1)OS(=O)OCCCl", "note": "(stereo not drawn)", "activity change, negative = cytotoxic": "-3.1% [at 95 µM] (inactive)"}
{"smiles": "CCCOC(=O)c1ccc(C(=O)OCCC)nc1", "activity change, negative = cytotoxic": "25.5% (inactive)"}
{"smiles": "CCCCCCCCCCCCCCCCBr", "activity change, negative = cytotoxic": "2.62% [at 32.5 µM] (inactive)"}
{"smiles": "C=CC(=C)CCCC(C)(C)OC(C)=O", "activity change, negative = cytotoxic": "3.22% (inactive)"}
{"smiles": "OCC1CC=CCC1", "note": "(stereo not drawn)", "activity change, negative = cytotoxic": "16.6% (inactive)"}
{"smiles": "COc1cc2ncnc(Nc3ccc(F)c(Cl)c3)c2cc1OCCCN1CCOCC1", "Potency": "10.6 µM (active)"}
{"smiles": "CO[C@H]1C=CO[C@@]2(C)Oc3c(C)c(O)c4c(O)c(c5c(c4c3C2=O)=NC2(CCN(CC(C)C)CC2)N=5)NC(=O)/C(C)=C\\C=C/[C@H](C)[C@H](O)[C@@H](C)[C@@H](O)[C@@H](C)[C@H](OC(C)=O)[C@@H]1C", "Potency": "29.8 µM (active)"}
{"smiles": "CCCCCC=CCC=CCCCCCCCC(=O)OCC", "activity change, negative = cytotoxic": "11.6% (inactive)"}
{"smiles": "COc1cc2c(N3CCN(C(=O)Nc4ccc(OC(C)C)cc4)CC3)ncnc2cc1OCCCN1CCCCC1", "Potency": "11.9 µM (active)"}
{"smiles": "CC(=O)[C@H]1CC[C@H]2[C@@H]3C=CC4=CC(=O)CC[C@@]4(C)[C@@H]3CC[C@]12C", "activity change, negative = cytotoxic": "-16.2% [at 32.5 µM] (inactive)"}
{"smiles": "O=C(O)c1cccnc1C(=O)O", "activity change, negative = cytotoxic": "-0.522% (inactive)"}
{"smiles": "Oc1ccc(Nc2ccccc2)cc1", "Potency": "54.5 µM (active)"}
{"smiles": "CC1(C)C2=CCCC(C)(C)[C@]23CC[C@H]1C3", "activity change, negative = cytotoxic": "-2.14% (inactive)"}
{"smiles": "COC(=O)[C@@H]1CC2=CC(=O)CC[C@]2(C)[C@@]23O[C@@H]2C[C@@]2(C)[C@@H](CC[C@@]24CCC(=O)O4)[C@H]13", "activity change, negative = cytotoxic": "17.6% (inactive)"}
{"smiles": "COCC(O)CO", "note": "(stereo not drawn)", "activity change, negative = cytotoxic": "-3.55% [at 95 µM] (inactive)"}
{"smiles": "CCC(=O)OC/C=C/c1ccccc1", "activity change, negative = cytotoxic": "5.42% (inactive)"}
{"smiles": "CCc1cccc(N(C)C(N)=Nc2cccc3ccccc23)c1", "Potency": "18.8 µM (active)"}
{"smiles": "O=Cc1c(Cl)cccc1Cl", "activity change, negative = cytotoxic": "3.98% [at 95 µM] (inactive)"}
{"smiles": "c1cnc2c(n1)CCCC2", "activity change, negative = cytotoxic": "0.933% (inactive)"}
{"smiles": "C[Si]1(C)O[Si](C)(C)O[Si](C)(C)O1", "activity change, negative = cytotoxic": "5.54% (inactive)"}
{"smiles": "COC(OC)(C(=O)c1ccccc1)c1ccccc1", "activity change, negative = cytotoxic": "-3.43% (inactive)"}
{"smiles": "CC(C)CCCC(=O)O", "activity change, negative = cytotoxic": "11.8% (inactive)"}
{"smiles": "CCCOCCOCCO", "activity change, negative = cytotoxic": "12.1% (inactive)"}
{"smiles": "CC1CN(c2cc3c(cc2F)c(=O)c(C(=O)O)cn3-c2ccc(F)cc2F)CCN1", "note": "(stereo not drawn)", "activity change, negative = cytotoxic": "-9.94% (inactive)"}
{"smiles": "CC(C)(CCl)c1ccccc1", "activity change, negative = cytotoxic": "-4.92% (inactive)"}
{"smiles": "CC(Cl)C(Cl)Cl", "note": "(stereo not drawn)", "activity change, negative = cytotoxic": "2.67% (inactive)"}
{"smiles": "Cc1nc2ccccc2s1", "activity change, negative = cytotoxic": "13.8% [at 95 µM] (inactive)"}
{"smiles": "C=CCCCCCCCCCCCCCCCC", "activity change, negative = cytotoxic": "-9.44% [at 8.44 µM] (inactive)"}
{"system": "not listed separately", "assay": "qHTS assay to identify small molecule antagonists of the thyroid receptor (TR) signaling pathway (AID 743065); also: nearly all actives have a fitted effect of over 55% in size", "conditions": "GH3.TRE-Luc, T3-stimulated luciferase inhibition, 23.5 h; series mostly up to 70.3 µM; activity, negative = inhibition: at the top concentration", "in_short": "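GH3.TRE-Luc rat pituitary cells carrying two TR response elements driving luciferase were plated for 4 h, given compound plus 1 nM T3 (final), and incubated 23.5 h at 37 C. ONE-Glo luminescence measured reporter inhibition; CellTiter-Fluor fluorescence tracked cytotoxicity.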"}
{"smiles": "Fc1ccccc1[C@@H](F)COC1CCC(Nc2ncnc3[nH]ncc23)CC1", "note": "(stereo partly drawn)", "Potency": "48.6 µM (active)"}
{"smiles": "CC(C)=CC=O", "activity, negative = inhibition": "0% [at 95 µM] (inactive)"}
{"smiles": "CC(=O)Nc1ccc(N)cc1", "activity, negative = inhibition": "47.5% [at 95 µM] (inactive)"}
{"smiles": "O=S1OCCO1", "activity, negative = inhibition": "-0.332% [at 95 µM] (inactive)"}
{"smiles": "CCOC(=O)CC(=O)C(=O)OCC", "activity, negative = inhibition": "21.8% (inactive)"}
{"smiles": "CC(COc1ccc(C(C)(C)C)cc1)OS(=O)OCCCl", "note": "(stereo not drawn)", "activity, negative = inhibition": "-0.681% [at 95 µM] (inactive)"}
{"smiles": "CCCOC(=O)c1ccc(C(=O)OCCC)nc1", "activity, negative = inhibition": "0.0788% (inactive)"}
{"smiles": "CCCCCCCCCCCCCCCCBr", "activity, negative = inhibition": "11.9% [at 32.5 µM] (inactive)"}
{"smiles": "C=CC(=C)CCCC(C)(C)OC(C)=O", "activity, negative = inhibition": "-1.51% (inactive)"}
{"smiles": "OCC1CC=CCC1", "note": "(stereo not drawn)", "activity, negative = inhibition": "8.34% (inactive)"}
{"smiles": "COc1cc2ncnc(Nc3ccc(F)c(Cl)c3)c2cc1OCCCN1CCOCC1", "Potency": "10.6 µM (active)"}
{"smiles": "CO[C@H]1C=CO[C@@]2(C)Oc3c(C)c(O)c4c(O)c(c5c(c4c3C2=O)=NC2(CCN(CC(C)C)CC2)N=5)NC(=O)/C(C)=C\\C=C/[C@H](C)[C@H](O)[C@@H](C)[C@@H](O)[C@@H](C)[C@H](OC(C)=O)[C@@H]1C", "Potency": "29.8 µM (active)"}
{"smiles": "CCCCCC=CCC=CCCCCCCCC(=O)OCC", "activity, negative = inhibition": "4.59% (inactive)"}
{"smiles": "COc1cc2c(N3CCN(C(=O)Nc4ccc(OC(C)C)cc4)CC3)ncnc2cc1OCCCN1CCCCC1", "Potency": "13.3 µM (active)"}
{"smiles": "O=C(O)c1cccnc1C(=O)O", "activity, negative = inhibition": "3.56% (inactive)"}
{"smiles": "Oc1ccc(Nc2ccccc2)cc1", "Potency": "43.3 µM (active)"}
{"smiles": "COC(=O)[C@@H]1CC2=CC(=O)CC[C@]2(C)[C@@]23O[C@@H]2C[C@@]2(C)[C@@H](CC[C@@]24CCC(=O)O4)[C@H]13", "activity, negative = inhibition": "-10.2% (inactive)"}
{"smiles": "COCC(O)CO", "note": "(stereo not drawn)", "activity, negative = inhibition": "-3.38% [at 95 µM] (inactive)"}
{"smiles": "CCC(=O)OC/C=C/c1ccccc1", "activity, negative = inhibition": "13.3% (inactive)"}
{"smiles": "O=C(CCC1CCN(Cc2ccccc2)CC1)c1ccc2c(c1)NCCCC2", "Potency": "11.9 µM (active)"}
{"smiles": "CCc1cccc(N(C)C(N)=Nc2cccc3ccccc23)c1", "Potency": "21.1 µM (active)"}
{"smiles": "O=Cc1c(Cl)cccc1Cl", "activity, negative = inhibition": "8.99% [at 95 µM] (inactive)"}
{"smiles": "c1cnc2c(n1)CCCC2", "activity, negative = inhibition": "2.31% (inactive)"}
{"smiles": "C[Si]1(C)O[Si](C)(C)O[Si](C)(C)O1", "activity, negative = inhibition": "0.861% (inactive)"}
{"smiles": "COC(OC)(C(=O)c1ccccc1)c1ccccc1", "activity, negative = inhibition": "-5.05% (inactive)"}
{"smiles": "CC(C)CCCC(=O)O", "activity, negative = inhibition": "3.97% (inactive)"}
{"smiles": "CCCOCCOCCO", "activity, negative = inhibition": "7.58% (inactive)"}
{"smiles": "CC1CN(c2cc3c(cc2F)c(=O)c(C(=O)O)cn3-c2ccc(F)cc2F)CCN1", "note": "(stereo not drawn)", "activity, negative = inhibition": "-0.0188% (inactive)"}
{"smiles": "CC(C)(CCl)c1ccccc1", "activity, negative = inhibition": "-3.85% (inactive)"}
{"smiles": "Nc1ccc(Cl)cc1[N+](=O)[O-]", "activity, negative = inhibition": "45.6% (inactive)"}
{"smiles": "CC(Cl)C(Cl)Cl", "note": "(stereo not drawn)", "activity, negative = inhibition": "3.05% (inactive)"}
{"smiles": "Cc1nc2ccccc2s1", "activity, negative = inhibition": "16% [at 95 µM] (inactive)"}
{"smiles": "C=CCCCCCCCCCCCCCCCC", "activity, negative = inhibition": "-26.3% [at 8.44 µM] (inactive)"}
